# Test results reported in ChEMBL document CHEMBL4513156, “CO-ADD screening of NCPRI (Romania) compounds”.
# Entries with a potency or affinity are not part of this list.
# Test system: Cryptococcus neoformans
# Settings: Concentration 32 ug.mL-1; ASSAY_TEST Inhibition of Fungal Growth; detection method Resazurin; Absorption (OD600-OD570); plate type 384well; NBS; CORNING #3640
row,SMILES,Inhibition [%]
1,O=C(N/N=C1/C[C@@H]2[C@H](COC(c3ccccc3)(c3ccccc3)c3ccccc3)C[C@H](COC(c3ccccc3)(c3ccccc3)c3ccccc3)[C@@H]2C1)c1ccncc1,-17.15
2,O=C(NN=CC[C@H]1[C@H](CO)[C@@H](O)C[C@H]1O)c1ccncc1,-70.97
3,O=C(NNC(=O)c1cccc([N+](=O)[O-])c1C(=O)O)c1ccncc1,-5.54
4,O=C(ON/N=C/[C@@H]1[C@@H]2C[C@H](Cl)[C@H]1C[C@H]2O)c1ccncc1,-97.88
5,O=C(N/N=C/CCCO)c1ccncc1,-50.92
6,O=C(N/N=C/C[C@@H]1[C@@H](/C=C/[C@@H](O)COc2cccc(Cl)c2)[C@H](O)C[C@@H]1O)c1ccncc1,-81.79
7,COC(=O)CCCCCC[C@@H]1[C@@H](/C=N/NC(=O)c2ccncc2)[C@H](O)C[C@@H]1O,-95.51
8,O=C(N/N=C1\CC[C@@H]2[C@H]1[C@H](OC(=O)c1ccccc1)C[C@@H]2OC(=O)c1ccccc1)c1ccncc1,-65.69
9,O=C(N/N=C/[C@@H]1C[C@H](CO)[C@@H]2CCC[C@@H]21)c1ccncc1,-36.93
10,COC(=O)C[C@H]1[C@H](/C=N\NC(=O)c2ccncc2)[C@@H](O[Si](C)(C)C(C)(C)C)C[C@@H]1Cl,-101.31
11,O=C(N/N=C/C[C@@H]1[C@@H](/C=C/[C@@H](O)COc2ccccc2)[C@H](O)C[C@@H]1O)c1ccncc1,-89.18
12,COC(=O)CCCCCC[C@@H]1[C@@H](/C=N/NC(=O)c2ccncc2)[C@H](OC(=O)c2ccccc2)C[C@@H]1O,-95.25
13,CC(C)(C)[Si](C)(C)O[C@H](/C=C/[C@@H]1[C@@H](CC=NNC(=O)c2ccncc2)[C@@H](O)C[C@H]1O[Si](C)(C)C(C)(C)C)CCc1ccccc1,-66.75
14,O=C(NNC(=O)[C@@H]1C[C@H](C(=O)O)[C@@H]2CC=C[C@@H]21)c1ccncc1,-37.2
15,CC(C)(C)[Si](C)(C)OCC1C2C[C@H]3C1[C@@H]3/C2=N/NC(=O)c1ccncc1 (some centres not stated),-48.28
16,O=C(NNC(=O)c1ccc([N+](=O)[O-])cc1C(=O)O)c1ccncc1,-51.18
17,O=C(NN=CC[C@@H]1[C@@H](/C=C/[C@@H](O)CCc2ccccc2)[C@H](OC(=O)c2ccccc2)C[C@@H]1O)c1ccncc1,-72.55
18,O=C(N/N=C1/C[C@@H]2[C@H](C1)[C@H](OC(=O)c1ccccc1)C[C@@H]2OC(=O)c1ccccc1)c1ccncc1,-110.81
19,O=C(NN=C[C@H]1[C@H]2CC(O)OC[C@H]2C[C@H]1O)c1ccncc1 (some centres not stated),-80.47

row,SMILES,Inhibition [%]
1,O=C(N/N=C1\C[C@@H]2[C@H](COC(c3ccccc3)(c3ccccc3)c3ccccc3)C[C@H](CO)[C@@H]2C1)c1ccncc1,-65.69
2,O=C(N/N=C1/C[C@H]2[C@H](CO)[C@@H]1C[C@@H]2Cl)c1ccncc1,-80.47
3,O=C(N/N=C/C[C@@H]1[C@@H](/C=N/NC(=O)c2ccncc2)[C@H](O)C[C@@H]1O)c1ccncc1,-79.15
4,O=C(NN=CC[C@@H]1[C@@H](/C=C/[C@@H](O)CCc2ccccc2)[C@H](O)C[C@@H]1O)c1ccncc1,-90.23
5,O=C(NN=C[C@H]1[C@@H]2CCO[C@@H]2C[C@@H]1O)c1ccncc1,-54.08
6,O=C(N/N=C1\C[C@@H]2[C@@H](CO)[C@H]1C[C@H]2Cl)c1ccncc1,-60.68
7,O=C(N/N=C1/C2C[C@H]3C(C2CO)[C@H]13)c1ccncc1 (some centres not stated),-50.92
8,O=C(NN=CC[C@@H]1[C@@H](COC2CCCCO2)[C@H](OC2CCCCO2)C[C@@H]1O)c1ccncc1 (some centres not stated),-44.06
9,O=C(N/N=C/COc1cccc(Cl)c1)c1ccncc1,-88.39
10,O=C(NNC(=O)[C@@H]1C[C@H](C(=O)O)[C@@H]2CCC[C@@H]21)c1ccncc1,-51.45
11,O=C(N/N=C1/C[C@@H]2[C@@H](C(=O)O)[C@H]1C[C@H]2Cl)c1ccncc1,-56.2
12,O=C(N/N=C1/C2C[C@H]3C(C2C(=O)O)[C@@H]13)c1ccncc1 (some centres not stated),-16.35
13,O=C1C[C@H]2[C@H](/C=N/NC(=O)c3ccncc3)[C@H](C[C@@H]2Cl)O1,-80.73
14,O=C(N/N=C/C[C@@H]1[C@@H](CO)[C@H](O)C[C@@H]1O)c1ccncc1,-75.19
15,NNC(=O)c1ccncc1 [ISONIAZID],-55.93
16,O=C1C[C@@H]2[C@@H](C=NNC(=O)c3ccncc3)[C@@H](C[C@H]2Cl)O1,-98.94
17,CC(C)(C)[Si](C)(C)OC[C@H]1[C@H](CC=NNC(=O)c2ccncc2)[C@H](O)C[C@@H]1O[Si](C)(C)C(C)(C)C,-64.37
18,O=C(NNC(c1ccccc1)(c1ccccc1)c1ccccc1)c1ccncc1,-75.72
